Reference: PubChem BioAssay AID1347426 (Functional Genomics Laboratory (NCATS/FGL), 2020)
Among all 31,000 sequences or so, about 1,400 (4.5%) were called active. Only a selection was taken, and actives are over-represented in it overall. Values without a mark were called inactive.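 Rule for the calls: active = median seed-adjusted z-score above 1 or below -1; inactive = the rest.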

experiment: Novel Modifiers of Survival Motor Neuron (SMN) Protein: Gene Identification via Genome-wide siRNA Screen; details: HEK293T SMN2-luciferase reporter, siRNA knockdown, 72 h; actives lie on both sides;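 note: luminescence tracks full-length SMN protein made from the SMN2 reporter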
Text: Spinal muscular atrophy (SMA) is the most common neuromuscular autosomal recessive disorder and one of the leading genetic causes of infant death. SMA results from mutations inducing loss of function or deletion in the survival of motor neuron-1 gene (SMN1), leading to deficiency of the survival motor neuron (SMN) protein. Although a second nearly identical gene, SMN2, is retained in humans, its expression primarily produces an aberrantly spliced isoform that is largely unstable and quickly degraded. We performed a genome-wide RNAi screen using a cell-based reporter assay to identify genes and pathways that modulate SMN protein stability. The screen identified over 200 genes that led to the greatest increase or decrease in luciferase expression.
Using HEK293T cells stably expressing a luciferase reporter that combines the promoter and splicing based cassettes in tandem with the major portion of the native SMN2 cDNA with luciferase, we performed a genome-wide RNAi screen to identify modulators of SMN protein levels. Luciferase is expressed when full-length SMN protein is generated with luminescence signal proportional to SMN protein levels. Our luciferase-based reporter assay was used to screen Ambion Silencer Select Human Druggable Genome siRNA library (10418 genes, 3 unique siRNAs per gene) using lipid-based reverse transfection.
Briefly, 1 pmol of each siRNA was spotted to a well of a 384-well plate (Corning, Corning, NY) and 20 microL of serum-free DMEM containing […] of Lipofectamine RNAiMax (Life Technologies, Carlsbad, CA) was then added to each well. Transfected cells were maintained at 37 degrees C in 5% CO2 for 72 hours, 20 microL of ONE-Glo Reagent (Promega) was added to wells for luciferase quantification. Raw luminescence reads were normalized to Ambion(R) Silencer(R) Negative Control #2 siRNA, then log10 transformed. A robust statistical measure of median absolute deviation (MAD) to standardize siRNA activities from each screen. Common Seed Analysis was used to help prioritize clean hits as opposed to those appearing to arise from seed based off-target effects. Candidate modulators were defined as the genes having a MAD score greater than 1.0 or less than -1.0.

Row | Sequence | median seed-adjusted z-score
1 | GGCUAUGAUCAAAUCCUUATT against SLC17A4 | 0.262
2 | AGAGGUUUGGCAGAAAUACTT against NPFF | -0.631
3 | CCAUCUAGAGUAUCACGCATT against CYGB | -0.34
4 | CCGUAUAUCUGGUGGUUAUTT against PLOD2 | -0.281
5 | GGAGGACAAUCAGCAAGGATT against SPOCK2 | 0.967
6 | CGGAUAUUCCUGAACGCAATT against MARK3 | 0.271
7 | GGAAUGCUCCAAAAUGGGATT against FKBP1B | -0.561
8 | GUAACAACAAAUACUCAUATT against KCTD10 | -0.506
9 | GGUCUUUAUUCGGAAGCGATT against ZNF525 | 0.134
10 | ACAAGACUCUGGACAUUAATT against DHRS4 | 0.263
11 | GACCUUGAAUGUUCAACAUTT against ZNF470 | -1.26 (active)
12 | GGAAUACUCAGAUCGGGAATT against MAP3K3 | -0.182
13 | AAAUGCAAUUCAAGCCUUUTT against GFRA1 | 0.125
14 | CCCAUAUUCGGAUCCAGAATT against PTPN6 | -0.515
15 | GCGCAUUACUUUCUAGAAATT against PEX5L | 0.0982
16 | GUGUGGUCAUUCAACUUGATT against ZNF324B | 0.176
17 | GGGAUGUUCUUAGAAGUUUTT against BIK | 0.0492
18 | GGAACGAGGUGUCAGCUCUTT against RFXANK | -0.0665
19 | GCAACAAGACGGAAUUGGATT against SFRS3 | 2.74 (active)
20 | AGGGCACAUUCACCAGUGATT against GCG | -1.18 (active)
21 | GAAGAAUACAAACAGCAAUTT against CRCP | 0
22 | GGUACUCGGUGGAAACCAATT against CNKSR3 | 0
23 | GAUGCGAUAUUAAUGGGAATT against SMYD4 | 0.272
24 | UUACCAUCGUGAAGAGAAATT against CLEC5A | -1.07 (active)
25 | GAACUGCUCAGGACUAUAATT against TBRG1 | -1.47 (active)
26 | GAGUCAGGAUCGCAAGUCATT against SAFB2 | 0.0394
27 | GGCUCUCUGUCAACUAUGATT against MGC21874 | -0.354
28 | GAAGAACUCGAAUAUGUCATT against ASNSD1 | 0.437
29 | CCAGAGAAAUGAGAUUGGATT against ZNF195 | 0.0753
30 | GGAUAUAAUGAGAUAUGUUTT against ETF1 | -1.12 (active)
